Sampled rows, rich in hits. Any-hit rate of the full collection: about 9.2%.
ELG1 DNA repair = qHTS screen for small molecules that inhibit ELG1-dependent DNA repair in human embryonic kidney (HEK293T) cells expressing luciferase-tagged ELG1; actives 2.3% (n = 330,000); HEK293T ELG1-luciferase reporter, luminescence, 16 h; DNA damage induced by 5-fluorouridine; Potency, µM (highest dose often 46.1 µM), most hits filed as inhibitors; AID 504467, 2011; also: nearly all actives have a fitted effect of over 55% in size
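5-Fluorouridine DNA damage + compound/DMSO, 2,000 cells/well, 16 h, 37 °C/5% CO2. ONE-Glo, 30 min RT, luminescence. Readout = decrease in reporter signal.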
FLuc modulator = qHTS profiling assay for firefly luciferase inhibitor/activator using purifed enzyme and Km concentrations of substrates (counterscreen for miR-21 project); Luciferin 4-monooxygenase (Photinus pyralis), P08659; purified FLuc, Km substrates, luminescence inhibition; Potency, µM (titrated, usually from 57.5 µM), most hits filed as inhibitors; actives 6.9% (n = 360,000); AID 588342, 2011; also: nearly all actives have a fitted effect of over 55% in size
Target sequence (P08659 whole entry, looked up): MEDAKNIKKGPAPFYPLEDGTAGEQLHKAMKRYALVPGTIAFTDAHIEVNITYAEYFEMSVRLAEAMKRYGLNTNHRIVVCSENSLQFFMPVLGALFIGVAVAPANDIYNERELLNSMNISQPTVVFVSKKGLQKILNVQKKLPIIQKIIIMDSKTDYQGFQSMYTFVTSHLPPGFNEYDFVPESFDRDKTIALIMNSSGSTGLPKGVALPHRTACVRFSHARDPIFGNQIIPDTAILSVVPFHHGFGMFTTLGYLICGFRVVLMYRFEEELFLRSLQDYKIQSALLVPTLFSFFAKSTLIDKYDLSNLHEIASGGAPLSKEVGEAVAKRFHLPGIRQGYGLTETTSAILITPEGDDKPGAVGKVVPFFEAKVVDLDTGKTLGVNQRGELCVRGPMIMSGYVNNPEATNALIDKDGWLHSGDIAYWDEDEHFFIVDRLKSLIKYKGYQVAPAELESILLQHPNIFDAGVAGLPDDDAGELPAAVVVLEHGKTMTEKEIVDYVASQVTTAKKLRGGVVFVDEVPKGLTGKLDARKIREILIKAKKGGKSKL
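Purified P. pyralis luciferase, 10 nM final, with Km-level 10 uM D-luciferin and 10 uM ATP in 50 mM Tris acetate pH 7.5, 10 mM Mg acetate, 0.01% Tween-20, 0.05% BSA; 6-point qHTS titration about 60 µM downward; luminescence read.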
Rab9 prom act = qHTS Assay for Rab9 Promoter Activators; AID 485297, 2010; actives 2.8% (n = 320,000); Huh7 Rab9 promoter-luciferase reporter, luminescence, 24 h; Potency, µM (highest dose often 9.22 µM), most hits filed as activators; also: nearly all actives have a fitted effect of over 60% in size
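Cell-based reporter: Huh7 stable for Rab9 promoter-driven luciferase, plated in reduced-serum medium with 10% FBS at 1500 cells/well, compound-treated 24 h at 37 °C, luminescence read after 10 min reagent.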
NPC1 promoter act = qHTS Assay for NPC1 Promoter Activators. actives 2.4% (n = 320,000). Huh7 NPC1 promoter luciferase reporter, 24 h. AID 485313, 2010. Potency, µM (top dose mostly 9.22 µM), hits mostly activators; also: nearly all actives have a fitted effect of over 60% in size
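Readout is luciferase luminescence, reflecting NPC1 promoter activation in stably transfected Huh7 cells after 24 h compound exposure at 37 °C in reduced-serum medium with 10% FBS.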
SMN2 splice enh = qHTS Assay for Enhancers of SMN2 Splice Variant Expression. HEK293 SMN2-luciferase splicing reporter, luminescence, 30-36 h. AID 1458, 2008. Potency, µM (highest dose often 46.1 µM), actives largely listed as activators. actives 2.8% (n = 210,000); also: nearly all actives have a fitted effect of over 55% in size
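HEK293 cells carry an SMN2 […]–luciferase reporter in which exon 7 inclusion puts luciferase in frame. Cells were plated 10-12 h before compound addition, then incubated 30-36 h at 37C. ONE-Glo luminescence was read; sodium butyrate at 4.5 mM final served as control.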
ELG1 genotox = qHTS screen for small molecules that induce genotoxicity in human embryonic kidney (HEK293T) cells expressing luciferase-tagged ELG1; AID 504466, 2011; actives 1.3% (n = 330,000); HEK293T ELG1-luciferase reporter, luminescence, 16 h; Potency, µM (doses to about 46 µM), actives largely listed as activators; also: nearly all actives have a fitted effect of over 60% in size
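ELG1-luciferase HEK293T cells, 2,000/well; compound pinned in; 16 hr, 37 °C, 5% CO2; ONE-Glo, 30 min RT; luminescence on CCD imager.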
Numbers stand for hits; n = inactive; u = inconclusive; x = not tested or not shown; [ ] = another dose, or the depositor's remark. Calls follow the shape of the dose curve; as a rule, active = well fitted curve in the direction sought with a large enough effect; inconclusive = small, poorly fitted or top-dose-only effect, or another doubt; inactive = no such curve, though single readings can be large; an effect the other way counts as inactive or inconclusive.

SMILES	ELG1 DNA repair	FLuc modulator	Rab9 prom act	NPC1 promoter act	SMN2 splice enh	ELG1 genotox
CCOc1ccc(CCNC(=O)c2cc3n(n2)CCCN(Cc2ccc(C)cc2)C3=O)cc1OCC	x	n	x	x	x	x
CN(CC(=O)NC(=O)NCc1ccccc1)CC(=O)Nc1ccc(Cl)c(Cl)c1	18.3µM	n	n	n	x	n
CC(=O)Nc1cccc(NC(=O)Nc2ccc(C)c(Cl)c2)c1	u	2.1µM	n	n	u	n
COc1cc(OC)cc(-c2nnc(Nc3nc4c(F)cccc4s3)o2)c1	n	u	n	n	n	n
O=C(Nc1cccc(F)c1)C1CCN(S(=O)(=O)c2ccc3[nH]c4c(c3c2)CCCCC4)CC1	x	n	x	x	x	x
CCC1CCCCN1C(=S)NC(=O)c1cc(Br)ccc1Cl (configuration not stated)	n	n	n	n	x	n
Cn1cccc1-c1nc2ccc(NC(=O)c3ccco3)cc2[nH]1	u	17µM	n	n	n	n
CN(C)CCN(Cc1ccccc1)C(=O)[C@H](Cc1ccccc1)N1C(=O)c2ccccc2C1=O	n	n	n	n	x	n
Cc1cc(C)c(CN2CCN(C(=O)Cn3cnc4c(NCc5ccccc5)ncnc43)CC2)c(C)c1	1µM	x	x	x	x	n
O=C(O)c1ccc(CSc2nnc(-c3ccc(Cl)cc3)o2)cc1	n	16.9µM	n	n	x	n
CCOC(=O)c1c(C)oc2nc(C)nc(NCc3ccc(OC)cc3)c12	x	n	x	x	x	x
CC(C)COc1ccc(-c2nnc(-c3ccco3)o2)cc1	u	1.07µM	0.316µM	0.447µM	3.98µM	u
Cc1ccc2nc(NC(=O)c3cccs3)sc2c1	u	0.48µM	u	0.5µM	2.5µM	0.26µM
c1ccc(CSCc2cn3ccccc3n2)cc1	u	17µM	1.1µM	2.8µM	16µM	u
CCOc1ccc(CCNC(=O)COC(=O)CCc2cc(OC)c(OC)c(OC)c2)cc1OCC	n	n	n	n	x	n
CN(C)S(=O)(=O)c1cccc(N=C2SCCN2Cc2ccccc2)c1	18µM	n	n	n	x	n
Cc1cc(N2CCC(C)CC2)nc2ccc(NC(=O)Cc3ccccc3Br)cc12	x	n	x	x	n	x
CC(C)(C)c1cc(Br)ccc1OCC(=O)Nc1ncn[nH]1	n	n	n	n	n	n
CSC(C(=O)c1cc2ccccc2o1)c1ccccc1 (configuration not stated)	u	u	3.2µM	u	x	n
CCSc1nc2ccccc2n1CC(=O)OC	n	n	n	n	n	n
COc1ccccc1NC(=O)CSc1nc2ccccc2c(=O)n1CCC(=O)NC1CCCCC1	x	n	x	x	x	x
CC(Oc1ccccc1)C(=O)Nc1cccc(-c2cn3cccnc3n2)c1 (configuration not stated)	x	n	x	x	x	x
CN(CC(=O)Nc1ccc(F)c(F)c1F)c1ncnc2sccc12	u	n	n	n	n	n
Cc1ccccc1-c1cc(C(=O)Nc2sc(C(=O)OC(C)C)c(C)c2C#N)c2ccccc2n1	23.1µM	n	n	n	n	n
O=C(OCC#CCSc1nnc(-c2cccc3ccccc23)o1)c1cc2ccccc2o1	u	n	n	n	x	n
SMILES	ELG1 DNA repair	FLuc modulator	Rab9 prom act	NPC1 promoter act	SMN2 splice enh	ELG1 genotox
Cc1ccc(-n2ncc(C(=O)NC3CC3)c2C2CCN(C(=O)OC(C)(C)C)CC2)cc1	n	n	n	n	x	n
CN/N=C(\Cc1nc2ccccc2[nH]1)c1ccc([N+](=O)[O-])cc1	n	16.9µM	u	u	u	n
O=C(/C=C/c1ccccc1)Nc1cccnc1Oc1ccccc1F	n	4.78µM	u	u	x	n
N=c1ccn(Cc2ccc(Cl)c(Cl)c2)cc1	4.61µM	n	n	n	n	n
COc1ccc(Cc2nnc(NC(=O)c3ccccc3F)s2)cc1	n	u	n	n	x	n
CC(C)(C)OC(=O)NCCCCCNC(=O)c1nc[nH]c1C(=O)NCc1ccc(CNC(=O)OC(C)(C)C)cc1	6.5µM	x	x	x	x	n

Compound activity as filed in PubChem.
